In PubChem BioAssay (NCATS):
Results filed as inconclusive are left out. Where a call stands in place of a potency, no number is given. Calls of active or inactive are those of the source. Calls follow the shape of the dose curve; as a rule, active = well fitted curve in the direction sought with a large enough effect; inconclusive = small, poorly fitted or top-dose-only effect, or another doubt; inactive = no such curve, though single readings can be large; an effect the other way counts as inactive or inconclusive.

The compounds below were run against ATP-dependent 6-phosphofructokinase (Trypanosoma brucei brucei) (UniProt O15648) (assay: qHTS Assay to Find Inhibitors of T. brucei phosphofructokinase: hit validation (AID 492961;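 also: luminescence reports ADP formed as PFK phosphorylates fructose-6-phosphate with ATP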)). Conditions: T. brucei PFK, ADP-Glo luminescence; series mostly up to 51.4 µM.
In short: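 Measures ADP output of PFK (1.25 nM) at 0.1 mM ATP, 0.5 mM F6P, pH 8.0 TEA buffer with 5 mM MgCl2. No-enzyme wells define full inhibition; uninhibited enzyme wells define zero.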

Chain of ATP-dependent 6-phosphofructokinase (Trypanosoma brucei brucei) (O15648 whole entry, looked up): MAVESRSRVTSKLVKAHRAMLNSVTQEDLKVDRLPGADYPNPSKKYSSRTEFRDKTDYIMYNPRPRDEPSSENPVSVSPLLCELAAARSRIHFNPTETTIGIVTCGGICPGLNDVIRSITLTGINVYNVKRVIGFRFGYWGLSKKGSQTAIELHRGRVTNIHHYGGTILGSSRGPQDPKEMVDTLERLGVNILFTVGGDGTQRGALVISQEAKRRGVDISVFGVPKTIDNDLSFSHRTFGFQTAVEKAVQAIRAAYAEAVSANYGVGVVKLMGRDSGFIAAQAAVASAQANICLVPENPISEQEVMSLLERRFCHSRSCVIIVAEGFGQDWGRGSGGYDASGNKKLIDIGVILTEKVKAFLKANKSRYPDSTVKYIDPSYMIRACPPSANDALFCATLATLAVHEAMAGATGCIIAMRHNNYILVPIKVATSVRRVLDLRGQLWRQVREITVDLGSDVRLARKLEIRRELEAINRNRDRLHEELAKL

SMILES | outcome
CCN(CC)CCc1nc(-c2ccccc2)no1 | inactive
CCc1cccc(CC)c1NC(=O)CN(CC(=O)O)CC(=O)O | inactive
Cc1c(NC(C)C)c(=O)n(-c2ccccc2)n1C | inactive
CC(C)C[C@@H](N)C(=O)O | inactive
NC(N)=NS(=O)(=O)c1ccc(N)cc1 | inactive
CN1C[C@@H]2C[C@H]1CN2c1cc2c(cc1F)c(=O)c(C(=O)O)cn2C1CC1 | inactive
CNCc1ccccc1 | inactive
O=c1[nH]c(=O)c2ccccc2o1 | inactive
OCc1ccc(Cl)cc1Cl | inactive
CCCCC1(COC(=O)CCC(=O)O)C(=O)N(c2ccccc2)N(c2ccccc2)C1=O | inactive
Cc1ccc(C(C)C)c(O)c1 | inactive
Cc1cc(O)cc(C)c1Cl | inactive
CCOC(=O)c1cccnc1 | inactive
O=c1[nH]cnc2nc[nH]c12 | inactive
CC(=O)N[C@@H](Cc1ccc(O)cc1)C(=O)O | inactive
C[C@H]1COc2c(C3(N)CC3)c(F)cc3c(=O)c(C(=O)O)cn1c23 | inactive
CCOC(N)=O | inactive
Nc1ncnc(Nc2ccccc2)n1 | inactive

SMILES | outcome
C=CCSCC1Nc2cc(Cl)c(S(N)(=O)=O)cc2S(=O)(=O)N1 (stereo not given) | inactive
CCCCCCCC(=O)OCC(O)CO (stereo not given) | inactive
Cc1cc(OI)c(C(C)C)cc1-c1cc(C(C)C)c(OI)cc1C | inactive
NC(=O)NS(=O)(=O)c1ccc(N)cc1 | inactive
CCc1nnc(NS(=O)(=O)c2ccc(N)cc2)s1 | inactive
Nc1c2c(nc3c1CCC3)CCCC2 | inactive
CN1CCN(C(=O)C2CCCCC2)CC1 | inactive
CCCCCCCCCCOc1cc2c(=O)c(C(=O)OCC)c[nH]c2cc1OCC | inactive
CCN(CC)CCOC(=O)C(c1ccccc1)c1ccccc1 | inactive
O=C(CN1CCNCC1)NC1CCCCC1 | inactive
O=C(O)c1ccc[n+]([O-])c1 | inactive
O=C1c2ccccc2S(=O)(=O)N1CCCCN1CCN(c2ncccn2)CC1 | inactive
CC1CCN(CCCC(=O)c2ccc(F)cc2)CC1 | inactive
O=C(O)c1ccc(OCCCOc2ccc(C(=O)O)cc2)cc1 | inactive
CC(O)CCCCn1c(=O)c2c(ncn2C)n(C)c1=O (stereo not given) | inactive
Cc1[nH]c(C)c(Cl)c(=O)c1Cl | inactive
CC(N)CCCC(C)(C)O (stereo not given) | inactive

The compounds below were run against Ubiquitin carboxyl-terminal hydrolase 1 (Homo sapiens) (UniProt O94782) (assay: Inhibitors of USP1/UAF1: Pilot qHTS (AID 504865;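 also: rhodamine fluorescence freed from ubiquitin-rhodamine substrate followed over time; top concentration of the series differs between compounds; nearly all actives have a fitted effect of over 35% in size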)). Conditions: purified USP1/UAF1, Ub-rhodamine cleavage fluorescence; series mostly up to 114 µM.
In short: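 Deubiquitinase activity followed as kinetic rhodamine fluorescence release from 150 nM Ub-Rho. 1 nM USP1/UAF1 with compound, after 15 min room-temperature preincubation, in HEPES pH 7.8 buffer containing TCEP, EDTA, BSA and Tween-20.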

Chain of Ubiquitin carboxyl-terminal hydrolase 1 (Homo sapiens) (O94782 whole entry, looked up): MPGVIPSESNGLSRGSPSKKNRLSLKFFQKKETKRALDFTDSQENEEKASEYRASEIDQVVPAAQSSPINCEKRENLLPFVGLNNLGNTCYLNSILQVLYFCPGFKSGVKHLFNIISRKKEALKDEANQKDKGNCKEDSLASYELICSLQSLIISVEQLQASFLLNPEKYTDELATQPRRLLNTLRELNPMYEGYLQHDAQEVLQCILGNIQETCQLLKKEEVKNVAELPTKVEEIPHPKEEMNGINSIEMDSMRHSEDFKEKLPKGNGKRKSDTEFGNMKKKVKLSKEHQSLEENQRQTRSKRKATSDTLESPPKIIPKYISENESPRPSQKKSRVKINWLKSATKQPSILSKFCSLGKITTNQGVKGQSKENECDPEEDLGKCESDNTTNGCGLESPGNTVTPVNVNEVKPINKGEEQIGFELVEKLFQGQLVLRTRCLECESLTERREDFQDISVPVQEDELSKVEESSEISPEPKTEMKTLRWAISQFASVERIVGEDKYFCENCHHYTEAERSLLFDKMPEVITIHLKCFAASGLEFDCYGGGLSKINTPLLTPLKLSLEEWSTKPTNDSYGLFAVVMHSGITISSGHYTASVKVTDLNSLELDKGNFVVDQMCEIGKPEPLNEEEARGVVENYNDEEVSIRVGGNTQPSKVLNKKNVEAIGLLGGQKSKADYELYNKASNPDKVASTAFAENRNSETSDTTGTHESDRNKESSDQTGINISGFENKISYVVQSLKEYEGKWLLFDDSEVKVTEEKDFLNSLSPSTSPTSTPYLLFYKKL

SMILES | Potency
CCN(CC)CCc1nc(-c2ccccc2)no1 | inactive
CCc1cccc(CC)c1NC(=O)CN(CC(=O)O)CC(=O)O | inactive
Cc1c(NC(C)C)c(=O)n(-c2ccccc2)n1C | inactive
CC(C)C[C@@H](N)C(=O)O | inactive
NC(N)=NS(=O)(=O)c1ccc(N)cc1 | inactive
CN1C[C@@H]2C[C@H]1CN2c1cc2c(cc1F)c(=O)c(C(=O)O)cn2C1CC1 | inactive
CNCc1ccccc1 | inactive
O=c1[nH]c(=O)c2ccccc2o1 | inactive
OCc1ccc(Cl)cc1Cl | inactive
CCCCC1(COC(=O)CCC(=O)O)C(=O)N(c2ccccc2)N(c2ccccc2)C1=O | inactive
Cc1ccc(C(C)C)c(O)c1 | inactive
Cc1cc(O)cc(C)c1Cl | inactive
CCOC(=O)c1cccnc1 | inactive
O=c1[nH]cnc2nc[nH]c12 | inactive
CC(=O)N[C@@H](Cc1ccc(O)cc1)C(=O)O | inactive
C[C@H]1COc2c(C3(N)CC3)c(F)cc3c(=O)c(C(=O)O)cn1c23 | inactive
CCOC(N)=O | inactive
Nc1ncnc(Nc2ccccc2)n1 | inactive

SMILES | Potency
C=CCSCC1Nc2cc(Cl)c(S(N)(=O)=O)cc2S(=O)(=O)N1 (stereo not given) | inactive
CCCCCCCC(=O)OCC(O)CO (stereo not given) | inactive
Cc1cc(OI)c(C(C)C)cc1-c1cc(C(C)C)c(OI)cc1C | inactive
NC(=O)NS(=O)(=O)c1ccc(N)cc1 | inactive
CCc1nnc(NS(=O)(=O)c2ccc(N)cc2)s1 | inactive
Nc1c2c(nc3c1CCC3)CCCC2 | inactive
CN1CCN(C(=O)C2CCCCC2)CC1 | inactive
CCCCCCCCCCOc1cc2c(=O)c(C(=O)OCC)c[nH]c2cc1OCC | inactive
CCN(CC)CCOC(=O)C(c1ccccc1)c1ccccc1 | inactive
O=C(CN1CCNCC1)NC1CCCCC1 | inactive
O=C(O)c1ccc[n+]([O-])c1 | inactive
O=C1c2ccccc2S(=O)(=O)N1CCCCN1CCN(c2ncccn2)CC1 | inactive
CC1CCN(CCCC(=O)c2ccc(F)cc2)CC1 | inactive
O=C(O)c1ccc(OCCCOc2ccc(C(=O)O)cc2)cc1 | inactive
CC(O)CCCCn1c(=O)c2c(ncn2C)n(C)c1=O (stereo not given) | inactive
Cc1[nH]c(C)c(Cl)c(=O)c1Cl | inactive
CC(N)CCCC(C)(C)O (stereo not given) | inactive
